According to PubChem BioAssay (Tox21):
Records with an inconclusive call do not appear. Calls of active or inactive are those of the source. Unless noted, calls follow the shape of the dose curve; as a rule, active = well fitted curve in the direction sought with a large enough effect in the repeat runs; inconclusive = weak or mixed curves; inactive = no such curve, though single readings can be large; an effect the other way counts as inactive or inconclusive.

Columns and labels:
[1] = qHTS assay to identify small molecule agonists of the vitamin D receptor (VDR) signaling pathway - cell viability counter screen (AID 743224); also: series mostly up to about 63 µM; nearly all actives have a fitted effect of over 50% in size
Summary of the method: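 Luminescence from CellTiter-Glo, read after 30 min at room temperature, reports viability of VDR-bla cells treated with compounds for 16 h at 37C in the wells used for the beta-lactamase FRET read.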

[2] = qHTS assay to identify small molecule antagonists of the vitamin D receptor (VDR) signaling pathway - cell viability counter screen (AID 743225); also: nearly all actives have a fitted effect of over 50% in size
Summary of the method: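 Parallel cytotoxicity test: VDR-UAS-bla HEK 293T, 3 nM (final) 1-alpha,25-dihydroxyvitamin D3 with test compound, 16 h, 37C. Endpoint is CellTiter-Glo luminescence in the same wells.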

[3] = qHTS assay to identify small molecule agonists of the NFkB signaling pathway (AID 1159509; active = well fitted curve in the direction sought with a large enough effect in the signal ratio in the repeat runs, not every such curve was filed as active; the % refers to the signal ratio; also: series mostly up to about 61 µM)
Summary of the method: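 NFkB-bla ME-180 cells carry a beta-lactamase reporter under an NF-kB response element. They were plated overnight, then exposed to compounds for 5 h at 37 C. Read-out is LiveBLAzer FRET after 1.5 hr at room temperature (405 nm excitation; 460/530 nm emission).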

[4] = qHTS assay to identify small molecule agonists of the NFkB signaling pathway - cell viability counter screen (AID 1159515; calls by dose curve; also: series mostly up to about 61 µM; nearly all actives have a fitted effect of over 55% in size)
Summary of the method: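 Luminescence from CellTiter-Glo (30 min, room temperature) gives viability, measured in the same wells as the beta-lactamase reporter read. Cells were NFkB-bla ME-180, 2,000 per well, treated 5 hr with compounds.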

[5] = qHTS assay to identify small molecule agonists of the endoplasmic reticulum stress response signaling pathway (AID 1159516; active = well fitted activation curve with a large enough effect in the signal ratio in the repeat runs, not every such curve was filed as active; the % refers to the signal ratio)
Summary of the method: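 Read-out is beta-lactamase cleavage of a FRET substrate (405 nm excitation; 460 and 530 nm emissions) in ESRE-bla HeLa cells after a 5 hr compound exposure at 37 C. Substrate incubation ran 2 hr at room temperature.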

[6] = qHTS assay to identify small molecule agonists of the endoplasmic reticulum stress response signaling pathway - cell viability counter screen (AID 1159517; calls by dose curve;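 also: HeLa cells carrying an ER stress response element beta-lactamase reporter; series mostly up to about 61 µM; nearly all actives have a fitted effect of over 50% in size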)
Summary of the method: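 ESRE-bla HeLa cells, 1,500 per well, seeded overnight then treated with compounds for 5 hr at 37 C. After the beta-lactamase read, viability in the same wells is measured by CellTiter-Glo luminescence after 30 min at room temperature.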

[7] = qHTS assay to identify small molecule antagonists of the retinoid-related orphan receptor gamma (ROR-gamma) signaling pathway - cell viability counter screen (AID 1159520); also: nearly all actives have a fitted effect of over 50% in size
Summary of the method: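 Tet-on ROR gamma CHO cells were given compounds for 2 hr, then doxycycline hyclate at 1 uM final, and incubated 16 hr at 37 C. Viability was measured as ATP content by CellTiter-Glo luminescence.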

[8] = molecular target: Nuclear receptor ROR-gamma (Homo sapiens) (UniProt P51449); assay: qHTS assay to identify small molecule antagonists of the retinoid-related orphan receptor gamma (ROR-gamma) signaling pathway (AID 1159521)
Summary of the method: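 Decreased RORE-driven luciferase luminescence indicates antagonism. Tet-on RORγ CHO cells received compound, then 1 uM final doxycycline 2 h later; signal read after 16 h incubation.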

[9] = qHTS assay to identify small molecule agonists of the AP-1 signaling pathway - cell viability counter screen (AID 1159525; calls by dose curve; also: nearly all actives have a fitted effect of over 55% in size)
Summary of the method: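 AP-1-bla ME-180 cells in Opti-MEM with 0.5% dialyzed FBS, compound exposure 5 h at 37 C in 15-point titration. Viability read in the same wells as ATP content by CellTiter-Glo luminescence, normalised to tetra-n-octylammonium bromide and DMSO controls.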

[10] = qHTS assay to identify small molecule agonists of the AP-1 signaling pathway (AID 1159526; calls by dose curve)
[11] = molecular target: Retinoic acid receptor RXR-alpha (Homo sapiens) (UniProt P19793); assay: qHTS assay to identify small molecule agonists of the RXR signaling pathway (AID 1159527; calls by dose curve; also: nearly all actives have a fitted effect of over 35% in size)
Chain of Retinoic acid receptor RXR-alpha (Homo sapiens) (P19793 whole entry, looked up): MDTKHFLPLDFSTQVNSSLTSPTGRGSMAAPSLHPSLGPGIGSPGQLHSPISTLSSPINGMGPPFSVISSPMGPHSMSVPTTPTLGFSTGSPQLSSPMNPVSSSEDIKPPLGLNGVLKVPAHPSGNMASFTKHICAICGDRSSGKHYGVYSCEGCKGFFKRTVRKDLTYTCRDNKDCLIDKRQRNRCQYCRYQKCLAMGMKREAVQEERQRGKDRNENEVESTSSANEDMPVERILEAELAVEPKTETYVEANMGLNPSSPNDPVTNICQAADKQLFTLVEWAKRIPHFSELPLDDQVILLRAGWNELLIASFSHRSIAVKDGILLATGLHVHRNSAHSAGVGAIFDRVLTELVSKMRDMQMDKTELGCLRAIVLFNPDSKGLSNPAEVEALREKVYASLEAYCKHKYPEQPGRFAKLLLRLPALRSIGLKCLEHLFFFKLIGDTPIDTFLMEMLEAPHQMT
Summary of the method: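 16 hr incubation of compound-treated RXR-alpha-UAS-bla HEK 293T cells (2% charcoal-stripped FBS, 37 C) preceded a 2 hr room-temperature LiveBLAzer FRET substrate step and blue/green fluorescence measurement.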

[12] = qHTS assay to identify small molecule agonists of the RXR signaling pathway - cell viability counter screen (AID 1159529)
Summary of the method: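 In this parallel viability measure, GeneBLAzer RXR-alpha HEK 293T cells (2% charcoal-stripped FBS) were given a 5 hr preincubation, treated with compounds 16 hr at 37 C, and read by CellTiter-Glo luminescence.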

[13] = qHTS assay to identify small molecule antagonists of the retinoid acid receptor (RAR) signaling pathway - cell viability counter screen (AID 1159551); also: nearly all actives have a fitted effect of over 35% in size
Summary of the method: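 Luminescent ATP quantitation (CellTiter-Glo) gave cell viability in C3RL4 cells exposed to test chemicals for 6 h at 37 C alongside 1 uM final retinol.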

[14] = qHTS assay to identify small molecule antagonists of the retinoic acid receptor (RAR) signaling pathway (AID 1159552; also: nearly all actives have a fitted effect of over 50% in size)
Summary of the method: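 C3RL4 RARE-luc cells, overnight plating; retinol 1 uM final added right after compound; 6 hr 37 C; luciferase read at 30 min RT.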

[15] = qHTS assay to identify small molecule agonists of the retinoic acid receptor (RAR) signaling pathway (AID 1159553)
Summary of the method: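 Luminescence from a RARE-driven luciferase reporter in C3RL4 cells served as the read-out, measured after 30 min with detection reagent at room temperature. Compounds in DMSO were applied for 6 hr at 37 C following overnight seeding.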

[16] = qHTS assay to identify small molecule antagonists of the estrogen related receptor (ERR) signaling pathway - cell viability counter screen (AID 1224818);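 also: series mostly up to about 46 µM; viability measured after 17.5 h of compound exposure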
Summary of the method: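 Multiplexed counter screen to separate cytotoxic compounds from true ERR modulators. ERR cells received DMSO-dissolved compounds after a 6 h pre-incubation, were exposed 17.5 h at 37 C, then assayed with CellTiter-Fluor fluorescence.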

[17] = qHTS assay to identify small molecule antagonists of the estrogen related receptor signaling pathway with the pleiotropic PPARgamma coactivator (PGC) cell viability counter screen (AID 1224822;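 also: series mostly up to about 46 µM; viability read after 17.5 h compound exposure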)
Summary of the method: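 Cells: PGC/ERR, 2,000/well, 1536-well format. Pre-incubation 6 h, 37 C/5% CO2. Compound exposure 17.5 h, 37 C. Detection: CellTiter-Fluor, 30 min, fluorescence.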

[18] = qHTS assay to identify small molecule antagonists of the estrogen related receptor (ERR) signaling pathway (AID 1224819)
Summary of the method: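 Seed ERR cells 2,000/well; rest 6 h at 37 C/5% CO2; pin compounds in DMSO; incubate 18 h at 37 C; add One-Glo; wait 30 min at room temperature; measure luminescence.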

[19] = qHTS assay to identify small molecule agonists of the estrogen related receptor (ERR) signaling pathway (AID 1224820)
Summary of the method: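 ERR reporter cell line (from NTP), 2,000 cells/well, incubated 6 h before compound addition, then 18 h at 37 C. Luminescence measured 30 min after One-Glo reagent at room temperature.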

[20] = tested on: estrogen-related receptor alpha (ERRalpha) with PGC-1alpha coactivator, human; assay: qHTS assay to identify small molecule antagonists of the estrogen related receptor signaling pathway with the pleiotropic PPARgamma coactivator (PGC) (AID 1224821; calls by dose curve)
Summary of the method: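 PGC/ERR reporter cell line, plated 6 h before compound addition, then exposed 18 h at 37 °C. Luciferase activity read by luminescence 30 min after One-Glo addition; decrease indicates antagonism.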

Measured: Potency

CC1(C)CO[C@@H](CC(=O)O)CN1
not listed: [16] | [17] | [18] | [19] | [20]
inactive: all other assays above

NC(=O)c1cn(Cc2c(F)cccc2F)nn1
not listed: [18] | [19] | [20]
inactive: all other assays above

CCn1ccnc1CC1COc2ccccc2O1 (configuration not stated)
not listed: [2]
inactive: all other assays above

CC(C[N+](C)(C)C)OC(N)=O (configuration not stated)
inactive: all assays above

O=Cc1cccc([N+](=O)[O-])c1
not listed: [2] | [16] | [17] | [18] | [19] | [20]
inactive: all other assays above

O=C1NC(=O)[C@@]2(CCOc3ccc(F)cc32)N1
not listed: [18] | [19] | [20]
inactive: all other assays above

NS(=O)(=O)c1cc(C(=O)NN2C[C@H]3[C@H]4CCC(C4)[C@H]3C2)ccc1Cl
not listed: [2] | [16] | [17] | [18] | [19] | [20]
inactive: all other assays above

OCCOc1ccc(OCCO)cc1
not listed: [2] | [16] | [17] | [18] | [19] | [20]
inactive: all other assays above

Cc1cc2c(cc1S(N)(=O)=O)S(=O)(=O)CCC2
not listed: [16] | [17] | [18] | [19] | [20]
inactive: all other assays above

CCCCNC(=O)NCCCC
not listed: [2] | [16] | [17] | [18] | [19] | [20]
inactive: all other assays above

CCS(=O)(=O)c1ccc(OC)c(C(=O)OC)c1
not listed: [2] | [16] | [17] | [18] | [19] | [20]
inactive: all other assays above

CC(NC(CCc1ccccc1)C(=O)O)C(=O)N1C(=O)N(C)CC1C(=O)O (configuration not stated)
not listed: [2] | [16] | [17] | [18] | [19] | [20]
inactive: all other assays above

CCC(=O)OC(C)c1ccccc1 (configuration not stated)
not listed: [16] | [17] | [18] | [19] | [20]
inactive: all other assays above

COc1ccc(CCN(C)CCCC(C#N)(c2cc(OC)c(OC)c(OC)c2)C(C)C)cc1OC (configuration not stated)
not listed: [18] | [19] | [20]
inactive: all other assays above

NS(=O)(=O)c1cc2c(cc1Cl)NC(C1CC3C=CC1C3)NS2(=O)=O (configuration not stated)
not listed: [18] | [19] | [20]
inactive: all other assays above

CCCCOCCOCCOCc1cc2c(cc1CCC)OCO2
not listed: [18] | [19] | [20]
inactive: all other assays above

O=C(CCCN1CCC(O)(c2cccc(C(F)(F)F)c2)CC1)c1ccc(F)cc1
not listed: [18]
inactive: all other assays above
